Measured values reported in the supplement of paper PMC10849652.
Targets with a hit are over-represented here; the source holds about 7,900 in all. About 0.6% of all pairs of compound and target were hits. Unmarked numbers belong to inactive results.

What was measured:
Assay in all cases: log2 fold change, soluble protein after heating vs DMSO (PISA); higher = thermal stabilisation; K562 cells, 10 uM, 30 min; active = over 0.2 and 3.5 SD of the protein, either way, in both replicates (recomputed)
[1] = compound: CC1=C(C=C(C=C1)NC(=O)C2=CC(=CC=C2)C(C)(C)C#N)NC3=CC4=C(C=C3)N=CN(C4=O)C
Summary of the method: (§1)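 Soluble protein was defined as the supernatant after 21,000xg for 90 min. It came from K562 cells at 2×10^6 cells/mL given 10 μM compound for 30 min, heated in aliquots for 3 min across 48°C-58°C, pooled, and extracted in PBS with 0.5% NP-40 at 4°C, and was quantified by TMTpro 16plex LC-MS/MS with equalised channel sums. Thermal stability against control samples, from duplicates, is reported as log2 fold change.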

[2] = compound: CC1=C(C=C(C=C1)NC(=O)C2=CC(=CC=C2)N(C)C)NC(=O)C3=CC=C(C=C3)O
Summary of the method: as §1

[3] = compound: CC1=CC=C(C=C1)SC2=C3C=C(SC3=CN=C2)C(=O)N
Summary of the method: as §1

[4] = compound: CC1=NC(=CC=C1)C2=C(N=C(N2)C(C)(C)C)C3=CC4=NC=CN=C4C=C3
Summary of the method: as §1

[5] = compound: CCCCN(Cc1ccc(C(=O)NO)cc1)C(=O)Nc1ccccc1 [Nexturastat A]
Summary of the method: as §1

[6] = compound: CCCS(=O)(=O)Nc1ccc(F)c(C(=O)c2c[nH]c3ncc(-c4ccc(Cl)cc4)cc23)c1F [vemurafenib]
Summary of the method: as §1

[7] = compound: CCCS(=O)(=O)Nc1ccc(F)c(C(=O)c2c[nH]c3ncc(Cl)cc23)c1F
Summary of the method: as §1

[8] = compound: CCCc1cc(C)[nH]c(=O)c1CNC(=O)c1cc(-c2ccnc(N3CCN(C)CC3)c2)cc2c1cnn2C(C)C
Summary of the method: as §1

[9] = compound: CCN(CC)Cc1ccc2cc(COC(=O)Nc3ccc(C(=O)NO)cc3)ccc2c1 [givinostat]
Summary of the method: as §1

[10] = compound: CCN(CCCOc1ccc2c(Nc3cc(CC(=O)Nc4cccc(F)c4)[nH]n3)ncnc2c1)CCOP(=O)(O)O [barasertib]
Summary of the method: as §1

[11] = compound: CC[C@@H]1C(=O)N(C)c2cnc(Nc3ccc(C(=O)NC4CCN(C)CC4)cc3OC)nc2N1C1CCCC1
Summary of the method: as §1

[12] = compound: CC[C@@H]1C(=O)N(C)c2cnc(Nc3ccc(C(=O)N[C@H]4CC[C@H](N5CCN(CC6CC6)CC5)CC4)cc3OC)nc2N1C(C)C [volasertib]
Summary of the method: as §1

[13] = compound: CC[C@H](C)N1C=C(C2=C(C=C(C=C21)C3=CN=C(C=C3)N4CCNCC4)C(=O)NCC5=C(C=C(NC5=O)C)C)C
Summary of the method: as §1

[14] = compound: CC[C@H](C)[C@@H](C(=O)N[C@@H]([C@@H](C)O)C(=O)N[C@@H](CC(C)C)C(=O)[C@]1(CO1)C)NC(=O)[C@H]([C@@H](C)CC)N(C)C(=O)C [epoxomicin]
Summary of the method: as §1

[15] = compound: CCn1c(C(=O)N(C2CC2)C2CC2)cc2c3c(ncn3C)c(Nc3cc(C)n(C)n3)nc21
Summary of the method: as §1

[16] = compound: CCn1cc(-c2ccnc3[nH]c(-c4cccc(CN(C)C)c4)cc23)c(-c2ccc(NC(=O)N(C)C)cc2)n1
Summary of the method: as §1

[17] = compound: CN(C)CC(=O)Nc1ccc2[nH]c(=O)c3ccccc3c2c1
Summary of the method: as §1

[18] = compound: CN(CCOC1=CC=C(C=C1)C[C@H]2C(=O)NC(=O)S2)C3=CC=CC=N3 (racemic) [rosiglitazone]
Summary of the method: as §1

[19] = compound: CN1C2=C(C3=C1C(=O)N(N=C3)CC4=CC(=CC=C4)N)SC(=C2)S(=O)C
Summary of the method: as §1

[20] = compound: CN1CCC(CNc2ccc3ncc(-c4cccc(OC(F)(F)F)c4)n3n2)CC1
Summary of the method: as §1

UniProt Q96FX7, sequence (Q96FX7 whole entry, looked up): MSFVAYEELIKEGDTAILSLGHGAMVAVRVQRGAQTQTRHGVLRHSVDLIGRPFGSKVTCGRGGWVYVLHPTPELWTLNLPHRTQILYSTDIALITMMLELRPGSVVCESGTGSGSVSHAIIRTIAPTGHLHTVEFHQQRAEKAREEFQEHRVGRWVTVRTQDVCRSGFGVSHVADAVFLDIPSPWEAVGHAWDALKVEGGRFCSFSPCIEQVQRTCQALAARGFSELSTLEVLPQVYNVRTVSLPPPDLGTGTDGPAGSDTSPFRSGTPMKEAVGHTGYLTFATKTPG
UniProt O94874, sequence (O94874 whole entry, looked up): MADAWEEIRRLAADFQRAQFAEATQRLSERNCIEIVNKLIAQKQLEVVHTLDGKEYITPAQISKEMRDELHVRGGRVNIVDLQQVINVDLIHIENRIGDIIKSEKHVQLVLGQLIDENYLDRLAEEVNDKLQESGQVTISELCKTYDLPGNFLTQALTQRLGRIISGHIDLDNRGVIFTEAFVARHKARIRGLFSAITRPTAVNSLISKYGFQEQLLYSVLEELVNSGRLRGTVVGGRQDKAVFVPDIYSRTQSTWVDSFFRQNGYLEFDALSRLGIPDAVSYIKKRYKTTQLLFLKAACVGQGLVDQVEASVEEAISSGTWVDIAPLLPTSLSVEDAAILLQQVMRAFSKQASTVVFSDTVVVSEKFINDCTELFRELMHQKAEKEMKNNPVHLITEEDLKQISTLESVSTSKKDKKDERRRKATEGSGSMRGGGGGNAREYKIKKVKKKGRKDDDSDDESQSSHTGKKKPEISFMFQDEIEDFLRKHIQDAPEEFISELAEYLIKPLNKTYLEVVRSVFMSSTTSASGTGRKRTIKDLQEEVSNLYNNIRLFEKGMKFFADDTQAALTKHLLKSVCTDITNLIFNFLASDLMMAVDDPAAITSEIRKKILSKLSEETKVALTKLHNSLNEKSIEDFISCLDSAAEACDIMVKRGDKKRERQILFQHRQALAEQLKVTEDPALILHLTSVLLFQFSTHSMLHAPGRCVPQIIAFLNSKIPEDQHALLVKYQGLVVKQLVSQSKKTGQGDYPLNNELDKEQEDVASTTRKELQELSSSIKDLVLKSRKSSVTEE
UniProt P12956, sequence (P12956 whole entry, looked up): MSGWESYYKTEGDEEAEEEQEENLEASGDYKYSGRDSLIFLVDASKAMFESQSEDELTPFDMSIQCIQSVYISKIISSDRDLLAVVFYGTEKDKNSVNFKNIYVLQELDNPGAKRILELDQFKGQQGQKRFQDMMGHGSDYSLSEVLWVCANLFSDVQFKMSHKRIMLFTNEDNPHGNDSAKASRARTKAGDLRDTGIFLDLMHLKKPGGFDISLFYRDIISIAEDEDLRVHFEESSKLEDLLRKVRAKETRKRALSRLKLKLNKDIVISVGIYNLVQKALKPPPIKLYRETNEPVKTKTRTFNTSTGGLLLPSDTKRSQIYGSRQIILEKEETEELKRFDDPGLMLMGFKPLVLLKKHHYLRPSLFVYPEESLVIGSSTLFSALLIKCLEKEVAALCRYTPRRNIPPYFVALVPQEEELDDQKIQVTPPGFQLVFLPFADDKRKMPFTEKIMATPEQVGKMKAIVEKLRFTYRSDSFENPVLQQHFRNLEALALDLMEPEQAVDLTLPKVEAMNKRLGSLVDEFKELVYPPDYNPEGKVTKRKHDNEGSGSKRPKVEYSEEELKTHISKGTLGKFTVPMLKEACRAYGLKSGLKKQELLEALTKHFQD
UniProt Q9UDW1, sequence (Q9UDW1 whole entry, looked up): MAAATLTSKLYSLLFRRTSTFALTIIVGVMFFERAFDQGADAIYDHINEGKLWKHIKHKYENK
UniProt Q9NYU2, sequence (Q9NYU2 whole entry, looked up): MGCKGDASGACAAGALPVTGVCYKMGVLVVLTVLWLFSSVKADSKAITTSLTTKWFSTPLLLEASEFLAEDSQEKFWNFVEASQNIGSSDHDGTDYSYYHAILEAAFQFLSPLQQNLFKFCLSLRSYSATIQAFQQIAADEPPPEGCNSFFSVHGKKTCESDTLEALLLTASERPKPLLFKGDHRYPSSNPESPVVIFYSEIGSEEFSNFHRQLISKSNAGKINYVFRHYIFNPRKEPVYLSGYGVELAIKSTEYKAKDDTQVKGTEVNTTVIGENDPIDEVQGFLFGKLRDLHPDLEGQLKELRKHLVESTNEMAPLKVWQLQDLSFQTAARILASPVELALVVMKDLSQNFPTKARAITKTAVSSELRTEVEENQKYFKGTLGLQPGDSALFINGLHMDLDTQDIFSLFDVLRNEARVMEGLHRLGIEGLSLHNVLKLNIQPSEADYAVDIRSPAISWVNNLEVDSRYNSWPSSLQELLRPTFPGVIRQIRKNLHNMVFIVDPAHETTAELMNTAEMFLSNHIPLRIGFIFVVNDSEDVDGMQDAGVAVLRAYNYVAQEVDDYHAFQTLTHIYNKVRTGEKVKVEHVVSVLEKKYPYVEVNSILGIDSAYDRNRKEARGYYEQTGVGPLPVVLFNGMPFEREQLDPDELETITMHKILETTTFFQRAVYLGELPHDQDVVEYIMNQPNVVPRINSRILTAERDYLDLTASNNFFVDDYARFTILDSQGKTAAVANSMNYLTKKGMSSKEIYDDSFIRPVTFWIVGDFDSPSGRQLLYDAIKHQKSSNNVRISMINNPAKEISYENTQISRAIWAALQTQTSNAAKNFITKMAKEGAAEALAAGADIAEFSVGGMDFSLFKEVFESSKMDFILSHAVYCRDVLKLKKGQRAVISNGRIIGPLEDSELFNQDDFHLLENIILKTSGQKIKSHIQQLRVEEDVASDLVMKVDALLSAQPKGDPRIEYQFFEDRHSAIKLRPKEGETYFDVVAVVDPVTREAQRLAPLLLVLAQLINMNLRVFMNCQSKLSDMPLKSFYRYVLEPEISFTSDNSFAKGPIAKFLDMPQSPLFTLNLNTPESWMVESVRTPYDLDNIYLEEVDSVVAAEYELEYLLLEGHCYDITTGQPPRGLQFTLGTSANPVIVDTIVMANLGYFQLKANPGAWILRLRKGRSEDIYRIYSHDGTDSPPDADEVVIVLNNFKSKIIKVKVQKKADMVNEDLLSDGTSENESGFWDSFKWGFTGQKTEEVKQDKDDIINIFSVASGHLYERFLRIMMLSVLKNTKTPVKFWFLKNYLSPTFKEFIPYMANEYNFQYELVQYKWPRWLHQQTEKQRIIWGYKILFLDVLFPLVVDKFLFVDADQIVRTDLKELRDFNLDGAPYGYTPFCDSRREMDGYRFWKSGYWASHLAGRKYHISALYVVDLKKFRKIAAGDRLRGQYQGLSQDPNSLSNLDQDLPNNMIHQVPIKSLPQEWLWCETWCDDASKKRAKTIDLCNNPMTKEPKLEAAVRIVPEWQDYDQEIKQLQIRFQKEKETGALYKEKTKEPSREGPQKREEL
UniProt A0JNW5, sequence (A0JNW5 whole entry, looked up): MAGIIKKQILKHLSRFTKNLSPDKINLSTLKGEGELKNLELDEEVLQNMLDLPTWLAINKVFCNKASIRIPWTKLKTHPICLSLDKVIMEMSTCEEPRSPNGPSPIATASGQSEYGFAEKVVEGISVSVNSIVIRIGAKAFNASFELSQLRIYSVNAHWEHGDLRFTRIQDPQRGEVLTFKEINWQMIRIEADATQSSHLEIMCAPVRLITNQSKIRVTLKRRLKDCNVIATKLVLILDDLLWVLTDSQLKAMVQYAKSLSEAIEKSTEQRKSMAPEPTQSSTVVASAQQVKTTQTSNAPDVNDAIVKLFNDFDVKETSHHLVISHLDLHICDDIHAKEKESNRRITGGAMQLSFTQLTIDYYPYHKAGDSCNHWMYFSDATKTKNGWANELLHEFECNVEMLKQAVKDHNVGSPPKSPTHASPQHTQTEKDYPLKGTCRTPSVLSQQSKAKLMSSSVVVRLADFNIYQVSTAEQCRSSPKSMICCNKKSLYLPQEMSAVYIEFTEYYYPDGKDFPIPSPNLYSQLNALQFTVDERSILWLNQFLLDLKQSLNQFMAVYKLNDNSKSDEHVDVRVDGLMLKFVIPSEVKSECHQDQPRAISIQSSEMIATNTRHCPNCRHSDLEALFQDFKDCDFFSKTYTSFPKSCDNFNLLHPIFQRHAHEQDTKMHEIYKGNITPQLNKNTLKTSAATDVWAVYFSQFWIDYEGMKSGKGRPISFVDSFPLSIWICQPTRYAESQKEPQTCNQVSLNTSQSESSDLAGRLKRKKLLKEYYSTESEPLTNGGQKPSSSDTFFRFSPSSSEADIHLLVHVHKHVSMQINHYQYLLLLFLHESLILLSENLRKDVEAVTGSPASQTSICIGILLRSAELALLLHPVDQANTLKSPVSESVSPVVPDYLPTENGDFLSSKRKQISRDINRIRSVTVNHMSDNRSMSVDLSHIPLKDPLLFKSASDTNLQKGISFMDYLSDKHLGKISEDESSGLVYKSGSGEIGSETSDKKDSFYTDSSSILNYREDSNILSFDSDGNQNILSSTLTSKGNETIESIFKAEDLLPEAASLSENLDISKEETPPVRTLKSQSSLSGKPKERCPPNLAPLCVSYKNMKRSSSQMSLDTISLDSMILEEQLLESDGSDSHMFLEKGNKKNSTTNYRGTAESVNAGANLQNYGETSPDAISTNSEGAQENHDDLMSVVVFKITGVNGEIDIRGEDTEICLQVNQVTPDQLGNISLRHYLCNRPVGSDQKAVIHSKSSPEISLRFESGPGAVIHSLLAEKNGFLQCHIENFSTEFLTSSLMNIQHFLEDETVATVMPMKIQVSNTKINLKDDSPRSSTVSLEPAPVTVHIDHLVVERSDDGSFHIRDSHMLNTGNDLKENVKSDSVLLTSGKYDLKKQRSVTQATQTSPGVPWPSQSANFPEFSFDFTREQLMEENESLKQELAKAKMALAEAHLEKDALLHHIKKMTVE
UniProt Q96LJ8, sequence (Q96LJ8 whole entry, looked up): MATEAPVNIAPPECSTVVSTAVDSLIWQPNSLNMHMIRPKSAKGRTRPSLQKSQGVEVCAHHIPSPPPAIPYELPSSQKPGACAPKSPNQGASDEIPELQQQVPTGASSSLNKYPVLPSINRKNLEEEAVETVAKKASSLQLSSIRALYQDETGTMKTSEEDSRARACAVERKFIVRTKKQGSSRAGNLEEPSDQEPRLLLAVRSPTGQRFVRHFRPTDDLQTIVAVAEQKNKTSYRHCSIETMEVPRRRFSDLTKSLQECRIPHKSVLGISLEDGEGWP

Target | log2 fold change [1] | log2 fold change [2] | log2 fold change [3] | log2 fold change [4] | log2 fold change [5] | log2 fold change [6] | log2 fold change [7] | log2 fold change [8] | log2 fold change [9] | log2 fold change [10] | log2 fold change [11] | log2 fold change [12] | log2 fold change [13] | log2 fold change [14] | log2 fold change [15] | log2 fold change [16] | log2 fold change [17] | log2 fold change [18] | log2 fold change [19] | log2 fold change [20]
VPS8 (UniProt Q8N3P4) | -0.011 | -0.003 | -0.034 | 0.058 | 0.032 | 0.048 | 0.126 | -0.04 | 0.014 | 0.028 | -0.087 | -0.647 (active) | 0.079 | -0.015 | -0.068 | -0.038 | 0.001 | 0.118 | -0.023 | -0.332 (active)
VPS18 (UniProt Q9P253) | 0.051 | -0.025 | -0.029 | -0.004 | 0.04 | 0.017 | 0.017 | 0.004 | 0.035 | 0.088 | -0.22 | -0.398 (active) | 0.086 | -0.019 | -0.009 | -0.059 | 0.046 | 0.042 | 0.005 | -0.231
UBXN10 (UniProt Q96LJ8) | 0.007 | -0.026 | -0.071 | 0.037 | 0.107 | -0.264 | -0.024 | -0.115 | 0.059 | -0.068 | -0.057 | -0.319 | 0.156 | 0.127 | 0.034 | 0.014 | -0.088 | 0.009 | 0.087 | -0.103
UQCR10 (UniProt Q9UDW1) | 0.103 | -0.086 | 0.069 | -0.014 | -0.049 | -0.042 | -0.018 | 0.007 | -0.05 | -0.042 | 0.093 | -0.102 | -0.031 | 0.005 | 0.088 | -0.112 | 0.008 | 0.017 | -0.016 | 0.177
UHRF1BP1L (UniProt A0JNW5) | -0.079 | -0.031 | -0.038 | -0.032 | -0.054 | -0.039 | -0.033 | 0.027 | -0.033 | 0 | 0.165 | 0.034 | -0.009 | -0.022 | -0.018 | -0.086 | 0.02 | 0.028 | -0.079 | 0.1
XPNPEP1 isoform 3 (UniProt Q9NQW7) | 0.014 | -0.024 | 0.023 | 0.036 | -0.014 | 0 | 0.021 | -0.01 | 0.042 | 0.016 | 0.027 | 0.049 | 0.018 | -0.024 | 0 | -0.043 | 0.051 | 0.028 | -0.064 | -0.076
UFL1 (UniProt O94874) | -0.009 | -0.089 | 0.011 | 0.048 | 0.091 | 0.083 | 0.089 | 0.043 | 0.08 | 0.031 | -0.063 | -0.351 (active) | 0.086 | 0.004 | -0.06 | -0.023 | 0.054 | 0.06 | 0.04 | -0.089
UGGT1 (UniProt Q9NYU2) | -0.001 | 0.004 | 0.001 | -0.018 | 0.014 | 0 | 0.003 | 0.024 | 0.02 | 0 | -0.01 | -0.058 | 0.03 | -0.006 | 0.019 | 0.002 | -0.024 | -0.004 | 0.008 | 0.049
TRMT61A (UniProt Q96FX7) | 0 | 0.056 | -0.013 | -0.083 | 0.204 | -0.119 | -0.009 | 0.114 | 0.038 | -0.091 | 0.044 | 0.161 | 0.022 | -0.061 | 0.028 | 0.043 | -0.098 | -0.105 | 0.099 | -0.001
TTI1 (UniProt O43156) | 0.147 | -0.027 | 0.086 | -0.026 | 0.02 | 0.082 | 0.095 | -0.016 | 0.135 | 0.068 | -0.208 | -0.431 (active) | 0.08 | -0.024 | -0.083 | -0.038 | 0.048 | 0.04 | 0.134 | -0.134
WDR41 (UniProt Q9HAD4) | 0.044 | 0 | -0.007 | 0.001 | 0.002 | 0.008 | 0.036 | -0.011 | -0.04 | 0.033 | -0.169 | -0.282 (active) | -0.056 | 0.061 | -0.026 | -0.043 | 0.012 | 0.007 | -0.076 | -0.115
XRCC6 (UniProt P12956) | 0.046 | -0.051 | 0.022 | 0.033 | -0.023 | 0.059 | 0.138 | 0.025 | 0.116 | 0.086 | -0.205 | -0.515 (active) | 0.095 | 0.072 | -0.032 | 0.008 | 0.071 | 0.07 | -0.014 | -0.172
UBLCP1 (UniProt Q8WVY7) | -0.011 | -0.078 | -0.03 | 0.03 | 0.025 | 0.076 | 0.093 | -0.006 | 0.122 | 0.057 | -0.191 | -0.356 (active) | 0.019 | 0.168 | -0.059 | -0.072 | 0.039 | 0.019 | -0.024 | 0.013
TMEM208 (UniProt Q9BTX3) | -0.093 | 0.005 | 0.037 | -0.022 | -0.112 | -0.06 | 0.035 | -0.219 | 0.097 | -0.012 | -0.071 | -0.208 | -0.048 | -0.03 | -0.046 | -0.022 | 0.274 | 0.081 | -0.02 | 0.036
XPO1 (UniProt O14980) | 0.072 | -0.063 | 0.025 | 0.081 | -0.061 | 0.086 | 0.101 | -0.011 | 0.024 | 0.039 | -0.175 | -0.546 (active) | 0.085 | 0.023 | -0.049 | -0.13 | 0.058 | 0.077 | -0.033 | -0.343 (active)
